Laboratory results: PubChem BioAssay (EPA / NIEHS)
Inconclusive results are not listed. Active and inactive are the calls of the source. How the source made its calls: active means hit-call score of the fitted dose curve at least 0.9, where 1 is the maximum; inconclusive means response in the unintended direction; inactive means score below 0.9.

Experiments:
[1] = target: rat Glutamate, NMDA Agonist Site (GluNMDA), Grin1 (gene 24408) (UniProt P35439); assay: NVS_LGIC_rGluNMDA_Agonist: NovaScreen (NVS) Ligand-Gated Ion Channel Assay for rat Glutamate, NMDA Agonist Site (GluNMDA) (AID 2283327)
Summary of the method: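 Radioligand displacement at the agonist site on rat forebrain membrane preparations, read by filter scintillation after 1 h. Chemicals were first run at 25 uM in duplicate; those passing threshold were titrated to a 50 uM maximum.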

[2] = target: human Serotonin, 5-Hydroxytryptamine Receptor 3 (5HT3), HTR3A (gene 3359) (UniProt P46098); assay: NVS_LGIC_h5HT3: NovaScreen (NVS) Ligand-Gated Ion Channel Assay for human Serotonin, 5-Hydroxytryptamine Receptor 3 (5HT3) (AID 2283325)
Chain of human Serotonin, 5-Hydroxytryptamine Receptor 3 (5HT3), HTR3A (gene 3359) (P46098 whole entry, looked up): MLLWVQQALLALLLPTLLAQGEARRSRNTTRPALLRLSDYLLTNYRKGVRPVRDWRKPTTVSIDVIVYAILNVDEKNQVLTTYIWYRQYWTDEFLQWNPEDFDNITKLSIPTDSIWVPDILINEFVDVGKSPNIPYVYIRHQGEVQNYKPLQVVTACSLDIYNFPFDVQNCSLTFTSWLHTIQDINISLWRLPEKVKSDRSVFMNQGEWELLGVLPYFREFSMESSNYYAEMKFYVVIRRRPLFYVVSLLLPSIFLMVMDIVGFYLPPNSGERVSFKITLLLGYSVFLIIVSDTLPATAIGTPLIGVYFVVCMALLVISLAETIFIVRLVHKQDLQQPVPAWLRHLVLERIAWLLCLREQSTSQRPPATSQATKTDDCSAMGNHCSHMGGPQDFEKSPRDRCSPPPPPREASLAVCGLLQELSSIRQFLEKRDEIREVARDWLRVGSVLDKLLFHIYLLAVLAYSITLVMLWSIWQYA
Summary of the method: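 Initially tested at 25 uM in duplicate, then up to 50 uM in concentration-response for actives, compounds competed with a radioligand for HEK293-derived human 5-HT3 receptor. Bound counts were measured by filtration and scintillation at 1 h; loss of signal versus DMSO.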

[3] = target: human Androgen Receptor (AR), AR (gene 367) (UniProt P10275); assay: NVS_NR_hAR: NovaScreen (NVS) Nuclear Receptor Binding Assay for human Androgen Receptor (AR) (AID 2283332)
Chain of human Androgen Receptor (AR), AR (gene 367) (P10275 whole entry, looked up): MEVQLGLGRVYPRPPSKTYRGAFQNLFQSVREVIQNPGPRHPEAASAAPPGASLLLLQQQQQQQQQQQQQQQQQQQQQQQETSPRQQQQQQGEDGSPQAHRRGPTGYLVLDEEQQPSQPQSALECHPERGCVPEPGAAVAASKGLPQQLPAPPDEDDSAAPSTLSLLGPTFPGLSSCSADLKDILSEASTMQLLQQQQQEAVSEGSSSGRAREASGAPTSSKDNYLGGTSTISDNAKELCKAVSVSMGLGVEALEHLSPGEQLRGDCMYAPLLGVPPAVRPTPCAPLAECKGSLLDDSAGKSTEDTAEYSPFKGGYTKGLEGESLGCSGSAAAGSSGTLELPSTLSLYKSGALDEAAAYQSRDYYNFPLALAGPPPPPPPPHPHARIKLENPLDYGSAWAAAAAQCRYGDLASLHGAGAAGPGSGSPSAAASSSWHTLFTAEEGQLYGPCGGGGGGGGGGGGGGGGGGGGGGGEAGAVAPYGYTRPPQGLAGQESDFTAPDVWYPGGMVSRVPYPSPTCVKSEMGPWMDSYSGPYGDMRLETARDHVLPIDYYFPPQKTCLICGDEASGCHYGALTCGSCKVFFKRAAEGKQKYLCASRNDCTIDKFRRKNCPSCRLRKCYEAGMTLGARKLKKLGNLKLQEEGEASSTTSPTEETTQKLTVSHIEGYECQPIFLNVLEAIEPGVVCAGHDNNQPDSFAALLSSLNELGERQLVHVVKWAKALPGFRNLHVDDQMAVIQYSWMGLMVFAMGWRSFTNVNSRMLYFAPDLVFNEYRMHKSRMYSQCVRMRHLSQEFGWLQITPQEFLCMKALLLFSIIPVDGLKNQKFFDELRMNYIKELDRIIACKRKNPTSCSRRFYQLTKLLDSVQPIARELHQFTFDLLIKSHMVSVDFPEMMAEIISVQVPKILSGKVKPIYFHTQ
Procedure: NVS_NR_hAR is a biochemical, single-readout assay that uses extracted gene-proteins from LnCAP in a cell-free assay. Measurements were taken 20 hours after chemical dosing in a 96-well plate.NVS_NR_hAR is one of one assay component(s) measured or calculated from the NVS_NR_hAR assay. It is designed to make measurements of radioligand binding, a form of binding reporter, as detected with scintillation counting signals by Lysate-based radiodetection technology.Data from the assay component NVS_NR_hAR was analyzed into 1 assay endpoint. This assay endpoint, NVS_NR_hAR, was analyzed in the positive analysis fitting direction relative to DMSO as the negative control and baseline of activity. Using a type of binding reporter, loss-of-signal activity can be used to understand changes in the binding as they relate to the gene AR. Furthermore, this assay endpoint can be referred to as a primary readout, because the performed assay has only produced 1 assay endpoint. To generalize the intended target to other relatable targets, this assay endpoint is annotated to the nuclear receptor intended target family, where the subfamily is steroidal.
Binding assays used specific radioligands (tritiated, iodinated) with non-radioactive competitive displacement ligands in agonist or antagonist protocols (as indicated) and various reference compounds and inhibitors to titrate specific binding to receptors and transporters. Most enzyme assays (CYPs, kinases, phosphatases, proteases, HDACs) used recombinant protein and specific substrates (fluorescence mostly, some colorimetric and radioactive) and inhibitors, followed by a biochemical separation of substrate and product. All assays for the biochemical HTS were initially run in duplicate at a single concentration (10 uM for CYP450 assays and 25 uM for all others). […] Each assay was run with positive and negative controls, and concurrent controls on every plate. […]

[4] = target: rat Gamma-Aminobutyric Acid Type A Receptor, Non-Selective (GABAR-NonSelective), Gabra1 (gene 29705) (UniProt P62813); assay: NVS_LGIC_rGABAR_NonSelective: NovaScreen (NVS) Ligand-Gated Ion Channel Assay for rat Gamma-Aminobutyric Acid Type A Receptor, Non-Selective (GABAR-NonSelective) (AID 2283326)
Chain of rat Gamma-Aminobutyric Acid Type A Receptor, Non-Selective (GABAR-NonSelective), Gabra1 (gene 29705) (P62813 whole entry, looked up): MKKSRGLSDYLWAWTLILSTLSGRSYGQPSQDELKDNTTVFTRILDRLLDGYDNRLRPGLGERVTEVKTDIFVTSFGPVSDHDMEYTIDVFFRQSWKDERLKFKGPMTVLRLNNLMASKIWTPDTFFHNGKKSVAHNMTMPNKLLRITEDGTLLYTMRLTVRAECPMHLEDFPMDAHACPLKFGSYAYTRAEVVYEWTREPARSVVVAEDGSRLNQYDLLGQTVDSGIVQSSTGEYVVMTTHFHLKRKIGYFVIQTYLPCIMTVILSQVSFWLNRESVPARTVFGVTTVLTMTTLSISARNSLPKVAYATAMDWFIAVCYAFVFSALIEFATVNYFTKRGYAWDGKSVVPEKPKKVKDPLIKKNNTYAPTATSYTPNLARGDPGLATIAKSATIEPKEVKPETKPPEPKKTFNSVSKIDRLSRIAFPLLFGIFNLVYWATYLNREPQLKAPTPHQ
Summary of the method: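 Compounds were first screened in duplicate at 25 uM, with actives run as singleton concentration series (max 50 uM). Binding of a radioligand to rat whole-brain GABA-A preparation was measured by filtration and scintillation counting after 1 h, DMSO baseline.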

[5] = target: rat Thyrotropin Releasing Hormone Receptor (TRH), Trhr (gene 25570) (UniProt Q01717); assay: NVS_GPCR_rTRH: NovaScreen (NVS) G Protein-Coupled Receptor Assay for rat Thyrotropin Releasing Hormone Receptor (TRH) (AID 2283329);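 further: hit means lower bound tracer signal versus DMSO baseline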
Chain of rat Thyrotropin Releasing Hormone Receptor (TRH), Trhr (gene 25570) (Q01717 whole entry, looked up): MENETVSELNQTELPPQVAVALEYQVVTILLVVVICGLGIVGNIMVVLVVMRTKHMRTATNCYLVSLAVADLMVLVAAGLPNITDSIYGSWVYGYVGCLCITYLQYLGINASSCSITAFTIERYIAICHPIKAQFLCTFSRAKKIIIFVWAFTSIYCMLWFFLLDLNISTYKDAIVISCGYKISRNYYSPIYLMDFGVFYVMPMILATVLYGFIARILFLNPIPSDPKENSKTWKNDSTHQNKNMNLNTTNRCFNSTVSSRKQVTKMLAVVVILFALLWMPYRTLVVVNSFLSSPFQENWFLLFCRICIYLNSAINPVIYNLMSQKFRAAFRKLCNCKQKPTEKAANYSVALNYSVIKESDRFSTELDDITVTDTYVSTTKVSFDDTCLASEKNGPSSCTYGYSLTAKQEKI
Summary of the method: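 Competitive radioligand binding on rat forebrain membrane preparations, with filtration and scintillation readout after 4 h. Primary testing in duplicate at 25 uM; actives confirmed in concentration-response. DMSO defined baseline.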

[6] = target: human Peripheral-type Benzodiazepine Receptor (PBR), TSPO (gene 706) (UniProt P30536); assay: NVS_MP_hPBR: NovaScreen (NVS) Membrane Protein Assay for human Peripheral-type Benzodiazepine Receptor (PBR) (AID 2283331);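 further: hits reduce radioligand binding relative to DMSO baseline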
Chain of human Peripheral-type Benzodiazepine Receptor (PBR), TSPO (gene 706) (P30536 whole entry, looked up): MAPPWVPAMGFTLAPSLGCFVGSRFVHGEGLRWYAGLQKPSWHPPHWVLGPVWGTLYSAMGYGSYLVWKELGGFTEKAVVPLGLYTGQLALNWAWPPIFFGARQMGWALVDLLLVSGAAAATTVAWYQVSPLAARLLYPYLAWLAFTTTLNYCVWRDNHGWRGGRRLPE
Summary of the method: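 Using human colon-derived membranes, this one-endpoint binding test reads radioligand loss by scintillation after 1 h. Screening started at 25 uM in duplicate, with positive and negative controls on every plate, and actives moved to dose series.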

[7] = target: rat Glutamate, AMPA Site (AMPA), Gria1 (gene 50592) (UniProt P19490); assay: NVS_LGIC_rAMPA: NovaScreen (NVS) Ligand-Gated Ion Channel Assay for rat Glutamate, AMPA Site (AMPA) (AID 2283324)
Chain of rat Glutamate, AMPA Site (AMPA), Gria1 (gene 50592) (P19490 whole entry, looked up): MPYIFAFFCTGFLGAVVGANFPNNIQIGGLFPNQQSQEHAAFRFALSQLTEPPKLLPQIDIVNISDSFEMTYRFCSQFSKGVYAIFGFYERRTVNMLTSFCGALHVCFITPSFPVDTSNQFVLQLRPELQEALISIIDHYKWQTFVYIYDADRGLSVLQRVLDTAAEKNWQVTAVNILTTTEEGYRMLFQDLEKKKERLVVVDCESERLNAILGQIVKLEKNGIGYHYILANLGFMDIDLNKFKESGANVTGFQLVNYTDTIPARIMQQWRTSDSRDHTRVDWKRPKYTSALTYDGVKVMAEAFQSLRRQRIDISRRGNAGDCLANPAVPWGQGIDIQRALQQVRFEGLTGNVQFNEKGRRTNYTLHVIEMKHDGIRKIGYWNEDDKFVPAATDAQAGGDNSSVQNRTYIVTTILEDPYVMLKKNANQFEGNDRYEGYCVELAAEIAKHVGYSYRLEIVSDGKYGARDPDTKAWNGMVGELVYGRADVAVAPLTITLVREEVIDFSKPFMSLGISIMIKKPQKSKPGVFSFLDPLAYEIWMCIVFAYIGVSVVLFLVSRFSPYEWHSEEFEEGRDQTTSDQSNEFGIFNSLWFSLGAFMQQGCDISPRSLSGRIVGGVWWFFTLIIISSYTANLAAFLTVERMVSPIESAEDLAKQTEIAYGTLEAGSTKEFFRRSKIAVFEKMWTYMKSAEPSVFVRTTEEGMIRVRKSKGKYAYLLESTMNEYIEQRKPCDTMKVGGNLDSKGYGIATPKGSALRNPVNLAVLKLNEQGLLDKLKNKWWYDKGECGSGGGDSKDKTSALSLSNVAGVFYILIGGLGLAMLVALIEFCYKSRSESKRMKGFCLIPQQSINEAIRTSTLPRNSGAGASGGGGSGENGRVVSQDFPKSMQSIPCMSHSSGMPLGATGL
Summary of the method: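 Screening at 25 uM in duplicate preceded concentration series reaching 50 uM for qualifying compounds. Radioligand displacement on rat forebrain membranes, 1 h, filter-based scintillation readout; reduced binding relative to DMSO.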

[8] = target: rat Oxytocin Receptor (OXT), Oxtr (gene 25342) (UniProt P70536); assay: NVS_GPCR_rOXT: NovaScreen (NVS) G Protein-Coupled Receptor Assay for rat Oxytocin Receptor (OXT) (AID 2283330)
Chain of rat Oxytocin Receptor (OXT), Oxtr (gene 25342) (P70536 whole entry, looked up): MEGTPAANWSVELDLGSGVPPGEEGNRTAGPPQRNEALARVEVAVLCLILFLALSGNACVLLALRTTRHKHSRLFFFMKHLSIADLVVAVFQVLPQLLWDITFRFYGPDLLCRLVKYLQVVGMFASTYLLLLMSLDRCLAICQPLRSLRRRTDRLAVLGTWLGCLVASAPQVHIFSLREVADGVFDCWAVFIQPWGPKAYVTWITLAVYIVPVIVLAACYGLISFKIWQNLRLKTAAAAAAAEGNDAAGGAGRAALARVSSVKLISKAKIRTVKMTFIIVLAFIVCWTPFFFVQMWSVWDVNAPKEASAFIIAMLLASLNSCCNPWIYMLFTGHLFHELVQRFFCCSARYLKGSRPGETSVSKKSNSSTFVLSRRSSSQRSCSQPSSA
Summary of the method: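 Binding to rat uterine membrane receptor was followed by scintillation counting of filter-trapped radioligand after 1 h. A 25 uM duplicate single-point screen preceded concentration series with a top of 50 uM. Signal loss was analysed relative to DMSO.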

[9] = target: Voltage-gated inwardly rectifying potassium channel KCNH2 (Homo sapiens) (UniProt Q12809); assay: NVS_IC_hKhERGCh: NovaScreen (NVS) Ion Channel Assay for human Potassium Channel ERG (KhERGCh) (AID 2283333)
Chain of Voltage-gated inwardly rectifying potassium channel KCNH2 (Homo sapiens) (Q12809 whole entry, looked up): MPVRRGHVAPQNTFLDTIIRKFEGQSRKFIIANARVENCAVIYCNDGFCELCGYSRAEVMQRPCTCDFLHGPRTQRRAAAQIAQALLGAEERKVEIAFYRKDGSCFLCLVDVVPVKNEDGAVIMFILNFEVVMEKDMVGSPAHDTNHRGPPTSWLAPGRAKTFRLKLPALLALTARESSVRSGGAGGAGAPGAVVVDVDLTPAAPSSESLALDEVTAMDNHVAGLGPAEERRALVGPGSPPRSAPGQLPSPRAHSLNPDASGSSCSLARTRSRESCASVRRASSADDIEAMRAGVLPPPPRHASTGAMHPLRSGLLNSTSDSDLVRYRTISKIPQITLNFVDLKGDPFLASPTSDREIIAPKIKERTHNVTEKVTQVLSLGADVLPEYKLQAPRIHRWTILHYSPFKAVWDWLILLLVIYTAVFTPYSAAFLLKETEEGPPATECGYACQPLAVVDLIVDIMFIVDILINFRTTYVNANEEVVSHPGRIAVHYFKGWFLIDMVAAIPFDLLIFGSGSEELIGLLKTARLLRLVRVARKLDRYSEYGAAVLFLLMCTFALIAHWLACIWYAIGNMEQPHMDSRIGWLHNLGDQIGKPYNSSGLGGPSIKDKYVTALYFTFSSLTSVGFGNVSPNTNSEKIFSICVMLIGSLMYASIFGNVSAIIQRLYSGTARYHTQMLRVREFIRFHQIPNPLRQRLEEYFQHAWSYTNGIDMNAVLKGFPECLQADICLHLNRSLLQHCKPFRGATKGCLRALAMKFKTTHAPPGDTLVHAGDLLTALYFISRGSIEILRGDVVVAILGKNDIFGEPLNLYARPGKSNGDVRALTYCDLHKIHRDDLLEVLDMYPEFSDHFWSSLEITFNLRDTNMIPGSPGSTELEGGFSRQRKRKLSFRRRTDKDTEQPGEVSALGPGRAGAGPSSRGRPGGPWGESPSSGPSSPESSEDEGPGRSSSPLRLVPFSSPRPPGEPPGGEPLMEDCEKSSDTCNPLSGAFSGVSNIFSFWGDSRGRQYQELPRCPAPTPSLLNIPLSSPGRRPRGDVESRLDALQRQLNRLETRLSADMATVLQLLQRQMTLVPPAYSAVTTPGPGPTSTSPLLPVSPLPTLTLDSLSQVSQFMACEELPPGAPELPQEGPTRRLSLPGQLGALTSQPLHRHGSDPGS
Summary of the method: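 Membranes from CHO cells expressing human ERG; displacement of radioligand measured by filtration and scintillation after 0.75 h. Single-concentration duplicate screen at 25 uM, then concentration-response for actives; DMSO baseline.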

CC(C)N1C(=O)c2ccccc2NS1(=O)=O
outcome [1]: inactive

CC1(C)CCC(=Cc2ccc(Cl)cc2)C1(O)Cn1cncn1 (stereo not given)
outcome [2]: inactive
AC50 [3]: 0.955 µM (active)

COC(=O)c1c(C(F)F)nc(C(F)(F)F)c(C2=NCCS2)c1CC(C)C
outcome [4]: inactive
AC50 [5]: 25 µM (active)
outcome [6]: inactive

CN=C=S
outcome [7]: inactive
outcome [1]: inactive
outcome [6]: inactive

CC1(C)CON(Cc2ccccc2Cl)C1=O
outcome [5]: inactive

CC(C)NC(=O)N1CC(=O)N(c2cc(Cl)cc(Cl)c2)C1=O
outcome [8]: inactive

O=P(O)(O)CCCl
outcome [8]: inactive

COP(=S)(OC)SCn1nnc2ccccc2c1=O
AC50 [3]: 10.9 µM (active)

CCCCC(O)(Cn1cncn1)c1ccc(Cl)cc1Cl (stereo not given)
AC50 [3]: 18 µM (active)
AC50 [9]: 13.4 µM (active)
